Measurements reported in PubChem BioAssay (NCI).
“And” between values parts separate entries of the source, which are not always exact repeats. Identical values can stand only once. About 83,000 compounds went through this panel and 20% of them were active in at least one assay; those are over-represented in the sample as a whole.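 For each line, cells grew in 96-well plates with the test compound present at a single concentration for 48 hours.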 The source made the active and inactive calls. The calls were made as follows: active = growth percent below 10; inactive = the rest.

The compounds below were run on MDA-MB-468 breast (assay: NCI-60 one-dose screen, 48 h (100 = growth as untreated, 0 = no growth, -100 = all killed)). Settings: 10 µM unless noted.

| SMILES | growth |
| --- | --- |
| O=S(=O)(Nc1ccc(NS(=O)(=O)c2ccccc2)c(Cl)c1)c1ccccc1 | 116% (inactive) |
| CC(C)=C[C@@H]1c2c(c3ccccc3n(C)c2=O)O[C@H]2c3c(c4ccccc4n(C)c3=O)OC(C)(C)[C@@H]12 | 61.4% (inactive) |
| CCN1C(=O)N(CC)C2C1N=C(SCc1ccc(Cl)cc1)N2/N=C/C=C/c1ccccc1OC (centres undefined) | 40.5% (inactive) |
| CC(C)CCN(CCC(C)C)CC(O)c1cc2c(c3ccccc13)CCCC2 (centres undefined) | 54% (inactive) |
| CCN(CC)CCOc1ccc2c(-c3ccccc3)c(-c3ccc(OC)cc3)c(=O)oc2c1 | 44.5% (inactive) |
| O=C1/C(=C/c2ccc(O)cc2O)N=C2SCCCN12 | 96.1% (inactive) |
| N/C(=N\c1nc2ccc([N+](=O)[O-])cc2s1)C(Cl)(Cl)Cl | 3.78% (active) |
| Cc1nn(-c2ccccc2)c2c1oc(=O)c1cc(Cl)ccc12 | 98.7% (inactive) |
| CC[C@H](Nc1nc(C)nc(N)c1C#N)c1nc2cccc(NCc3ccc(C(=O)NO)cc3)c2c(=O)n1-c1ccccc1 | -37.1% (active) |
| COc1cc([C@@H]2c3cc4c(cc3C(Br)[C@H]3COC(=O)[C@H]23)OCO4)cc(OC)c1OC (some centres undefined) | -49.3% (active) |
| Cc1cc2cc3cc(C)c(N(C)C)cc3nc2cc1N(C)C | 23.9% (inactive) |
| Nc1ccc2c(c1)Cc1cc(N)c(N)cc1-2 | 76.6% (inactive) |
| FC(F)(F)Sc1ccc(/C=C/c2cc(/C=C/c3ccc(SC(F)(F)F)cc3)n(-c3ccccc3)n2)cc1 | 95.8% (inactive) |
| CC1C(=NC(=O)c2cnccn2)C(C)C(c2ccc(Cl)cc2)NC1c1ccncc1 (centres undefined) | 92.9% (inactive) |
| O=C1[C@@H]2Cc3c([nH]c4ccccc34)[C@@H](c3ccc(Cl)cc3)N2C(=O)CN1C1CCN(Cc2ccccc2)CC1 | 49.5% (inactive) |
| CN(C)c1ccc(-c2ccc3[nH]c(=O)nc(-c4ccccc4)c3c2)cn1 | 42.4% (inactive) |
| Cc1nc(N)nc(N[C@@H](C)c2nc3cccc(NCc4ccc(C(=O)NO)cc4)c3c(=O)n2-c2ccccc2)n1 | -5.1% (active) |
| CCCCCC(=O)c1ccc(OCCCN2CCN(C(=O)OCC)CC2)cc1 | 47.5% (inactive) |
| COc1cc(C(=O)Nc2cc(O)c(CC=C(C)C)c(O)c2)cc2c1O[C@]1(C)CC[C@@H](O)C(C)(C)[C@H]1C2 | 36.3% (inactive) |
| Cc1nn(C)c2ncnc(N/N=C/c3cccc(O)c3O)c12 | -11% (active) |

| SMILES | growth |
| --- | --- |
| c1ccc(CCSc2ncnc3nc[nH]c23)cc1 | 49% (inactive) |
| CS(=O)CC(=N\O)/C(CS(C)=O)=N\O (centres undefined) | 104% (inactive) |
| NC1=Nc2cc(OCCCCN3Cc4ccccc4C3)c(OCC3CC3)cc2C12CCCC2 | 7.97% (active) |
| CCOC(=O)c1ccccc1NC(c1ccccc1)c1ccc2cccnc2c1O (centres undefined) | 8.19% (active) |
| CC1OS(=O)OC1C (centres undefined) | 96.4% (inactive) and 96.2% (inactive) |
| CN(C)c1ccc(C(C#N)(c2ccccc2)c2ccc(N(C)C)cc2)cc1 | 82.8% (inactive) |
| CC(=O)Oc1ccccc1C(=O)N=C1[Se]CCN1C(=O)c1ccccc1OC(C)=O | -25.6% (active) |
| Clc1ccc(/C=C/c2nc(N3CCOCC3)c3nc(Cl)c(Cl)cc3n2)cc1 | 102% (inactive) |
| O=c1c2cccc3c(N4CCCC4)ccc(c32)c2nc3ccccc3n12 | 80.3% (inactive) |
| C=CCn1c(SCC(=O)Nc2ccc(C(=O)/C=C/c3cc(OC)c(OC)c(OC)c3)cc2)nnc1-c1c[nH]c2ccccc12 | 37% (inactive) |
| N#Cc1c(-c2ccccc2)nc2c(c(-c3ccccc3)nn2-c2ccccc2)c1-c1ccc(N2CCOCC2)cc1 | 80.9% (inactive) |
| FC(F)(F)c1cccc(-n2nnc3cnc(Nc4ccc(N5CCCCC5)cc4)nc32)c1 | 68.7% (inactive) |
| CCCCC/C(C=C(C#N)C#N)=C/c1ccccc1 | 97.9% (inactive) |
| COc1cc2cc(Oc3ccc(NC(=O)Nc4cccc(C(F)(F)F)c4)cc3)c(C)nc2cc1OC | -32.5% (active) |
| CCNC1(NC#N)CCCCC1 | 101% (inactive) |
| COc1cc2ccnc(C=O)c2cc1OC | 82.5% (inactive) |
| Nc1c(C(=O)Nc2ccc(Cl)cc2)sc2nc(-c3cnccn3)cc(-c3cccs3)c12 | 82% (inactive) |
| Nc1c(C(=O)Nc2cccc3ccncc23)sc2nc3c(cc12)C(=O)CCC3 | -12.6% (active) |
| COc1cc2ncnc(NC3CCC(O)CC3)c2cc1OC (centres undefined) | 96.7% (inactive) |
